The record followed here is PubChem BioAssay (NCATS).

Molecules are shown by their SMILES. Records with an inconclusive call do not appear. Unmarked numbers belong to inactive results. The source made the active and inactive calls. Calls follow the shape of the dose curve; as a rule, active = well fitted cell-killing curve with a large enough effect; inconclusive = small, poorly fitted or top-dose-only effect; inactive = flat fitted curve, though single readings scatter.
% is scaled to controls: 0 for no effect and ±100 for the full control effect; potency is read from the fitted curve at half-maximal effect.

A short description of the test: Cell Viability - LYMP2-017 (AID 972). Also: nearly all actives have a fitted effect of over 55% in size. Conditions: LYMP2-017 lymphoblastoid cell viability; series mostly up to 92.2 µM; activity change, negative = cytotoxicity: at the top concentration. An excerpt: NIH Chemical Genomics Center [NCGC]
NIH Molecular Libraries Screening Centers Network [MLSCN]
National Institutes of Environmental Health Sciences [NIEHS]
National Toxicology Program [NTP]
We have developed a 1536-well cell-based assay for quantitative high throughput screening (qHTS) against a number of cell lines to determine in vitro cytotoxicity of small molecules. This particular assay uses a human lymphoblastoid cell line (LYMP2-017) purchased from Coriell Institute for Medical Research.
NCGC Assay Protocol Summary:
The CellTiter-Glo luminescent cell viability assay (Promega) is a homogeneous method to measure the number of viable cells in culture. The end point readout of this assay is based on quantitation of intracellular ATP, an indicator of metabolic activity, using the luciferase reaction. Luciferase catalyzes the oxidation of beetle Luciferin to oxyluciferin and light in the presence of ATP. The luminescent signal is proportional to amount of ATP present.
Using the CellTiter-Glo luminescent cell viability assay, the amount of cellular ATP was measured in the lymphoblastoid cell line with complete culture medium following compound treatment for 24 hours. The assay was performed in opaque white Kalypsys 1536-well plates. In the screen, tetraoctylammonium bromide was used as positive control. Library compounds were measured for their ability to cause acute toxicity in the cell line, as reflected by a decrease in intracellular ATP levels, in a concentration-dependent manner. […] AC50 values were determined from concentration-response data modeled with the standard Hill equation.
qHTS protocol for CellTiter Glo lymphoblastoid cellular assay
[Step] [Parameter] [Value] [Description]
1. Reagent; 5 uL; 2500 lymphoblastoid cells/well
2. Time; 5 hr; 37 C incubation
4. Controls; 23 nL; Tetraoctylammonium bromide 6.4pM to 92 uM
5. Time; 24 hr; 37 C incubation
6. Reagent; 5 uL; CellTiter Glo reagent
7. Time; 30 min; Room Temperature
8. Detection; Luminescence; Viewlux plate reader
Keywords: cell viability, cytotoxicity, lymphoblastoid cell line, luminescence, NTPHTS, NTPHTS_NCGC, NIEHS, DSSTox, MLSMR, MLSCN, NIH Roadmap, qHTS, NCGC
Take `c1ccc2c(c1)Oc1ccccc1S2`: the “activity change, negative = cytotoxicity” value is -0.578%. On the same count and under the same terms, then `Cc1cc(C)cc(N)c1`, with -4.89%; and `Cc1ccc(C)c(N)c1`, with -21.1%; and `CCOCC(=O)O`, with -6.6%. Turning to `NC(=O)NC(N)=O`, the “activity change, negative = cytotoxicity” value was 4.53%. The same measure, in the same setting: the result for `Cc1ccc(Br)cc1` reads -5.76%; that for `CC/C=C/C#N`, -7.02%.

On to `C=CC(=O)NC(C)C`, for which the “activity change, negative = cytotoxicity” value is -5.05%.

Turning to `Cc1ccc2c(c1[N+](=O)[O-])C(=O)c1ccccc1C2=O`, the “activity change, negative = cytotoxicity” value was -6.57%. Still for that read-out and setting: then `ON=C1CCCCC1`, with 3.45%; and `OC/C(Br)=C(\Br)CO`, with -10.8%.

With `CCN(CC)c1cccc(O)c1`, the “activity change, negative = cytotoxicity” value was -14.3%. Same read-out and setting: the result for `CCOC(C)(C)C` reads -6.67%; that for `CCOCCOCC`, -0.715%. The same measure, in the same setting: the result for `O=C(O)c1ccc(Cl)cc1Cl` reads -7%; that for `CC(C)=C1CCC(C)CC1=O` (stereo not given), -8.21%. As to `CC1(N)CCC(C(C)(C)N)CC1` (stereo not given), the “activity change, negative = cytotoxicity” value was -11.3%.

Turning to `Nc1cccc2c(=O)[nH][nH]c(=O)c12`, the “activity change, negative = cytotoxicity” value is -6.55%. Turning to `C=CCOC(=O)COCCC(C)C`, the “activity change, negative = cytotoxicity” value is -9.92%. On the same count and under the same terms, then `Nc1ccccc1S(=O)(=O)O`, with 1.45%. On to `CCCCC(CC)CNCC(CC)CCCC` (stereo not given), for which the “activity change, negative = cytotoxicity” value was 11.6%. Still for that read-out and setting: the result for `BrC(Br)C(Br)Br` reads -7.65%.

Consider `CC1=C(/C=C/C(C)=C/C=C/C(C)=C\C=O)C(C)(C)CCC1`, for which the Potency was 50.1 µM (active). As to `CN(C)c1cccc(O)c1`, the “activity change, negative = cytotoxicity” value was -2.75%.

Turning to `O=C(O[C@@H](C(=O)O)[C@@H](OC(=O)c1ccccc1)C(=O)O)c1ccccc1`, the “activity change, negative = cytotoxicity” value is -14.2%. On the same count and under the same terms, the result for `N#CC1(O)CCCCC1` reads -11.6%.

For `CC(O)COC(C)(C)C` (stereo not given), the “activity change, negative = cytotoxicity” value is -0.734%. Same read-out and setting: then `CSc1ccc(C=O)cc1`, with -6.36%; and `CC(=O)c1cccc([N+](=O)[O-])c1`, with -9.09%. Same read-out and setting: the result for `CCC(C)=O` reads -18.3%; that for `O=[N+]([O-])c1c(Cl)cc(Cl)cc1Cl`, -14.2%.

Take `O=C1OC(=O)c2c(Cl)c(Cl)c(Cl)c(Cl)c21`: the “activity change, negative = cytotoxicity” value was -1.18%. Same read-out and setting: the result for `O=Cc1ccc(CO)o1` reads -0.311%; that for `S=C([S-])NCCNC(=S)[S-].[Zn+2]`, -13.3%; that for `CC(C=O)Cc1ccc(C(C)(C)C)cc1` (stereo not given), -20.7%.

Turning to `Oc1cccc(Nc2ccccc2)c1`, the “activity change, negative = cytotoxicity” value was -2.95%. Turning to `COc1cccc2sc(N)nc12`, the “activity change, negative = cytotoxicity” value is -11.2%. Still for that read-out and setting: the result for `Cc1cccc([N+](=O)[O-])c1C(=O)O` reads 5.65%; that for `CCC(C)(C)OC`, -8.17%; that for `Cc1cccc2sc(N)nc12`, -8.03%.
